# The supplement of paper PMC8728848
# The full list was thinned out, with the strongest signals kept by preference.
# Legend:
# Assay in all cases: glycan array binding signal (z-score within array); higher = stronger binding
# Settings in all cases: glycan notation: IUPAC condensed, linker removed
# [1] = target: Fuc(a1-2)Gal6S(b1-4)Glc6S
# Outline: (§1)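 The binding signal is a Z-score computed within each array. Data were drawn from 3228 arrays in the Consortium for Functional Glycomics database, restricted to those with a known protein sequence. Scores were averaged over arrays of the same protein sequence at different concentrations or buffers, and over linkers, and negative values can be taken as non-binding.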
# [2] = target: Fuc(a1-2)[Gal(a1-3)]Gal(b1-4)GlcNAc
# Outline: as §1
# [3] = target: Fuc(a1-2)[GalNAc(a1-3)]Gal(b1-3)GlcNAc
# Outline: as §1
# [4] = target: Fuc(a1-2)[GalNAc(a1-4)]Gal(b1-4)GlcNAc
# Outline: as §1
# Fuc(a1-3)GlcNAc = target: Fuc(a1-3)GlcNAc
# Outline: as §1
# [5] = target: Fuc(a1-3)[Gal(b1-4)]GlcNAc(b1-2)Man(a1-6)[Gal(b1-4)GlcNAc(b1-2)Man(a1-3)]Man(b1-4)GlcNAc(b1-4)GlcNAc
# Outline: as §1
# Fuc(a1-4)GlcNAc = target: Fuc(a1-4)GlcNAc
# Outline: as §1
# [6] = target: Gal(a1-3)[Gal(a1-4)]Gal(b1-4)GlcNAc
# Outline: as §1
# Gal(a1-4)Gal(b1-4)Glc = target: Gal(a1-4)Gal(b1-4)Glc
# Outline: as §1
# [7] = target: Gal(b1-4)GalNAc(a1-3)[Fuc(a1-2)]Gal(b1-4)GlcNAc
# Outline: as §1
# Gal(b1-4)Glc = target: Gal(b1-4)Glc
# Outline: as §1
# Gal(b1-4)Glc6S = target: Gal(b1-4)Glc6S
# Outline: as §1
# [8] = target: GlcNAc(a1-3)Gal(b1-4)GlcNAc
# Outline: as §1
# [9] = target: GlcNAc(a1-6)Gal(b1-4)GlcNAc
# Outline: as §1
# Neu5Ac(a2-3)Gal = target: Neu5Ac(a2-3)Gal
# Outline: as §1
# [10] = target: Neu5Ac(a2-3)Gal(b1-4)[Fuc(a1-3)]GlcNAc(b1-3)Gal(b1-4)GlcNAc
# Outline: as §1
# [11] = target: Neu5Ac(a2-3)Gal(b1-4)[Fuc(a1-3)]GlcNAc(b1-6)[Gal(b1-3)]GalNAc
# Outline: as §1
# [12] = target: Neu5Ac(a2-3)GalNAc(b1-4)GlcNAc
# Outline: as §1
# Neu5Ac(a2-6)Gal(b1-4)Glc = target: Neu5Ac(a2-6)Gal(b1-4)Glc
# Outline: as §1
# [13] = target: Neu5Ac(a2-6)Gal(b1-4)GlcNAc
# Outline: as §1
# [14] = target: Neu5Ac(a2-6)Gal(b1-4)GlcNAc(b1-2)Man(a1-3)[Gal(b1-4)GlcNAc(b1-2)Man(a1-6)]Man(b1-4)GlcNAc(b1-4)GlcNAc
# Outline: as §1
# [15] = target: Neu5Ac(a2-6)Gal(b1-4)GlcNAc(b1-2)Man(a1-3)[GlcNAc(b1-2)Man(a1-6)]Man(b1-4)GlcNAc(b1-4)GlcNAc
# Outline: as §1
# [16] = target: Neu5Ac(a2-6)Gal(b1-4)GlcNAc(b1-2)Man(a1-3)[Neu5Ac(a2-6)Gal(b1-4)GlcNAc(b1-2)Man(a1-6)]Man(b1-4)GlcNAc(b1-4)GlcNAc
# Outline: as §1
# [17] = target: Neu5Ac(a2-6)Gal(b1-4)GlcNAc(b1-2)Man(a1-6)[GlcNAc(b1-2)Man(a1-3)]Man(b1-4)GlcNAc(b1-4)GlcNAc
# Outline: as §1
# [18] = target: Neu5Ac(a2-6)Gal(b1-4)GlcNAc6S
# Outline: as §1
# [19] = target: Fuc(a1-2)Gal6S(b1-4)GlcNAc
# Outline: as §1
# [20] = target: Fuc(a1-2)[Gal(a1-3)]Gal(b1-4)Glc
# Outline: as §1
# [21] = target: Fuc(a1-2)[GalNAc(a1-3)]Gal(b1-4)GlcNAc
# Outline: as §1
# [22] = target: Fuc(a1-2)[GalNAc(a1-3)]Gal(b1-4)[Fuc(a1-3)]GlcNAc
# Outline: as §1
# Gal(b1-3)Gal(b1-4)GlcNAc = target: Gal(b1-3)Gal(b1-4)GlcNAc
# Outline: as §1
# [23] = target: Gal(b1-3)GalNAc(b1-4)[Neu5Ac(a2-3)]Gal(b1-4)Glc
# Outline: as §1
# [24] = target: Gal(b1-3)[Neu5Ac(a2-6)]GalNAc
# Outline: as §1
# [25] = target: Gal(b1-4)GlcNAc(a1-6)Gal(b1-4)GlcNAc
# Outline: as §1
# [26] = target: Gal(b1-4)GlcNAc(b1-3)Gal(b1-4)[Fuc(a1-3)]GlcNAc(b1-3)Gal(b1-4)[Fuc(a1-3)]GlcNAc
# Outline: as §1
# [27] = target: Gal(b1-4)GlcNAc(b1-3)[Gal(b1-4)GlcNAc(b1-6)]Gal(b1-4)GlcNAc
# Outline: as §1
# Gal3S6S(b1-4)GlcNAc6S = target: Gal3S6S(b1-4)GlcNAc6S
# Outline: as §1
# GalNAc(a1-3)Gal = target: GalNAc(a1-3)Gal
# Outline: as §1
# [28] = target: Man(a1-2)Man(a1-3)[Man(a1-2)Man(a1-6)]Man(a1-6)[Man(a1-2)Man(a1-2)Man(a1-3)]Man
# Outline: as §1
# Man(a1-3)[Man(a1-6)]Man = target: Man(a1-3)[Man(a1-6)]Man
# Outline: as §1
# [29] = target: Man(a1-3)[Man(a1-6)]Man(a1-6)[Man(a1-3)]Man(b1-4)GlcNAc(b1-4)GlcNAc
# Outline: as §1
# [30] = target: Neu5Ac(a2-3)Gal(b1-3)GalNAc6S
# Outline: as §1
# [31] = target: Neu5Ac(a2-3)Gal(b1-3)GlcNAc(b1-3)Gal(b1-3)GlcNAc
# Outline: as §1
# Neu5Ac(a2-8)Neu5Ac = target: Neu5Ac(a2-8)Neu5Ac
# Outline: as §1
# Fuc(a1-2)[Gal(a1-3)]Gal = target: Fuc(a1-2)[Gal(a1-3)]Gal
# Outline: as §1
# [32] = target: Fuc(a1-2)[Gal(a1-4)]Gal(b1-4)GlcNAc
# Outline: as §1
# Gal(a1-3)Gal = target: Gal(a1-3)Gal
# Outline: as §1
# [33] = target: Gal(b1-3)GlcNAc(b1-3)Gal(b1-3)GlcNAc
# Outline: as §1
# Gal3S(b1-4)GlcNAc6S = target: Gal3S(b1-4)GlcNAc6S
# Outline: as §1
# GlcA(b1-3)GlcNAc = target: GlcA(b1-3)GlcNAc
# Outline: as §1
# GlcNAc(b1-3)Gal(b1-4)Glc = target: GlcNAc(b1-3)Gal(b1-4)Glc
# Outline: as §1
# Neu5Ac(a2-6)GalNAc = target: Neu5Ac(a2-6)GalNAc
# Outline: as §1
# [34] = target: Neu5Ac(a2-8)Neu5Ac(a2-3)[GalNAc(b1-4)]Gal(b1-4)Glc
# Outline: as §1
# Neu5Gc(a2-3)Gal(b1-4)Glc = target: Neu5Gc(a2-3)Gal(b1-4)Glc
# Outline: as §1
# [35] = target: Neu5Gc(a2-3)Gal(b1-4)GlcNAc
# Outline: as §1
# Neu5Gc(a2-6)GalNAc = target: Neu5Gc(a2-6)GalNAc
# Outline: as §1
binder,measurement,setting,value
"SLR2P3F12 (Tachypleus tridentatus), TAL2_TACTR (protein) MEKGTPPTHDSDNWMGRAKKIGNGGWNQFQFLFFDPNGYLYAVSKDKLYKASPPQSDTDNWIARATEIGSGGWSGFKSLFFHPNGYLYAVHGQRLYKALPPVSNQD",glycan array binding signal (z-score),[1],-0.343
same,glycan array binding signal (z-score),[2],-0.417
same,glycan array binding signal (z-score),[3],0.556
same,glycan array binding signal (z-score),[4],2.01
same,glycan array binding signal (z-score),Fuc(a1-3)GlcNAc,-0.301
same,glycan array binding signal (z-score),[5],0.218
same,glycan array binding signal (z-score),Fuc(a1-4)GlcNAc,1.42
same,glycan array binding signal (z-score),[6],0.143
same,glycan array binding signal (z-score),Gal(a1-4)Gal(b1-4)Glc,-0.342
same,glycan array binding signal (z-score),[7],-0.208
same,glycan array binding signal (z-score),Gal(b1-4)Glc,2.75
same,glycan array binding signal (z-score),Gal(b1-4)Glc6S,-0.248
same,glycan array binding signal (z-score),[8],5.11
same,glycan array binding signal (z-score),[9],13.2
same,glycan array binding signal (z-score),Neu5Ac(a2-3)Gal,-0.415
same,glycan array binding signal (z-score),[10],-0.203
same,glycan array binding signal (z-score),[11],2.75
same,glycan array binding signal (z-score),[12],0.435
same,glycan array binding signal (z-score),Neu5Ac(a2-6)Gal(b1-4)Glc,-0.125
same,glycan array binding signal (z-score),[13],-0.317
same,glycan array binding signal (z-score),[14],-0.422
same,glycan array binding signal (z-score),[15],-0.235
same,glycan array binding signal (z-score),[16],0.131
same,glycan array binding signal (z-score),[17],1.27
same,glycan array binding signal (z-score),[18],0.194
"R410P1E11 (Tachypleus tridentatus), TAL2_TACTR (protein) MEKGTPPTHDSDNWMGRAKEIGNGGWDQFQFLFFDPNGYLYAVSNDKLYKASPPQSDTDNWIARATEIGSGGWSGFKFLFFHPNGYLYAVRGQRFYKALPPVSNQD",glycan array binding signal (z-score),[19],-0.187
same,glycan array binding signal (z-score),[20],-0.282
same,glycan array binding signal (z-score),[21],2.74
same,glycan array binding signal (z-score),[22],1.41
same,glycan array binding signal (z-score),[4],5.65
same,glycan array binding signal (z-score),Fuc(a1-4)GlcNAc,-0.369
same,glycan array binding signal (z-score),Gal(a1-4)Gal(b1-4)Glc,-0.323
same,glycan array binding signal (z-score),Gal(b1-3)Gal(b1-4)GlcNAc,-0.622
same,glycan array binding signal (z-score),[23],-0.397
same,glycan array binding signal (z-score),[24],-0.538
same,glycan array binding signal (z-score),[25],-0.52
same,glycan array binding signal (z-score),[26],-0.411
same,glycan array binding signal (z-score),[27],-0.144
same,glycan array binding signal (z-score),Gal3S6S(b1-4)GlcNAc6S,0.451
same,glycan array binding signal (z-score),GalNAc(a1-3)Gal,7.43
same,glycan array binding signal (z-score),[8],3.25
same,glycan array binding signal (z-score),[9],10.1
same,glycan array binding signal (z-score),[28],-0.751
same,glycan array binding signal (z-score),Man(a1-3)[Man(a1-6)]Man,-0.45
same,glycan array binding signal (z-score),[29],-0.483
same,glycan array binding signal (z-score),[30],-0.515
same,glycan array binding signal (z-score),[31],0.008
same,glycan array binding signal (z-score),[12],0.139
same,glycan array binding signal (z-score),Neu5Ac(a2-8)Neu5Ac,-0.039
"SLR2P2A3 (Tachypleus tridentatus), TAL2_TACTR (protein) MEKGTPPTHDSDNWMGRAKKIGNGGWNQFQFLFFDPNGYLYAVSKDKLYKASPPQSDTDNWIARATEIGSGGWSGSKFLFFHPNGYLYAVHGQRLYKALPPVSNQD",glycan array binding signal (z-score),Fuc(a1-2)[Gal(a1-3)]Gal,-0.054
same,glycan array binding signal (z-score),[20],-0.191
same,glycan array binding signal (z-score),[32],-0.148
same,glycan array binding signal (z-score),[4],7.28
same,glycan array binding signal (z-score),Fuc(a1-4)GlcNAc,-0.416
same,glycan array binding signal (z-score),Gal(a1-3)Gal,-0.317
same,glycan array binding signal (z-score),[33],-0.344
same,glycan array binding signal (z-score),Gal3S(b1-4)GlcNAc6S,-0.09
same,glycan array binding signal (z-score),GalNAc(a1-3)Gal,6.13
same,glycan array binding signal (z-score),GlcA(b1-3)GlcNAc,0.168
same,glycan array binding signal (z-score),[8],5.44
same,glycan array binding signal (z-score),[9],6.84
same,glycan array binding signal (z-score),GlcNAc(b1-3)Gal(b1-4)Glc,5.09
same,glycan array binding signal (z-score),Neu5Ac(a2-6)GalNAc,-0.16
same,glycan array binding signal (z-score),[34],-0.279
same,glycan array binding signal (z-score),Neu5Gc(a2-3)Gal(b1-4)Glc,-0.253
same,glycan array binding signal (z-score),[35],-0.059
same,glycan array binding signal (z-score),Neu5Gc(a2-6)GalNAc,-0.125
